In all, about 330,000 compounds went through this assay and about 1,900 (0.58%) were called active. About 4% were inconclusive and are not listed. The list is a sample of the results. Entries with a potency or affinity are not part of this list. Values without a mark were called inactive. No stated cut-off is given here; in the data, inconclusive means inhibition above about 70% without an active follow-up result; inactive means below that.
Assay: M. tuberculosis growth inhibition, HTS (AID 449762);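 further: bacterial growth assessed after seven days of incubation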
Conditions: M. tuberculosis H37Rv growth inhibition, 7H9 media; at 25 µM; active compounds read high
Compound `CCN1CCN(c2nc(C)c3c(n2)CC(C)CC3=O)CC1` (centres undefined) has an inhibition of 11.3%.
`COC(=O)c1ccc(COc2cc([N+](=O)[O-])cc3cccnc23)cc1` showed an inhibition of 3.92%.
With `COC(=O)c1ccc(COc2cc([N+](=O)[O-])cc3cccnc23)o1` the inhibition was -2.4%.
`O=C(CN1c2ccccc2Sc2ccccc21)N/N=C/c1ccc(Cl)cc1Cl` gave an inhibition of 4%.
Compound `COc1ccccc1C(=O)NNC(=O)C12CC3CC(CC(C3)C1)C2` has an inhibition of -6.93%.
Compound `Cc1ccc2c(CN3CCN(Cc4ccccc4)CC3)cc(=O)oc2c1C` has an inhibition of 3.31%.
In the case of `Cc1cc(C)c2c(CN3CCN(Cc4ccccc4)CC3)cc(=O)oc2c1`, the inhibition is reported as 0.88%.
`Fc1ccccc1N1CCN(C(c2ccncc2)c2nnnn2C2CCCC2)CC1` (centres undefined) showed an inhibition of -0.2%.
Compound `O=C(NCCO)c1cccc(S(=O)(=O)N2CCCCC2)c1` has an inhibition of -4.67%.
In the case of `CC1CC(C)CN(C(=O)CN2C(=O)NC3(CCCCCC3)C2=O)C1` (centres undefined), the inhibition is reported as 6.02%.
For `CSc1snc(SCC(N)=O)c1C#N`, the inhibition was -0.39%.
`N#Cc1c(SCC(=O)OCc2ccccc2)nsc1SCC(=O)OCc1ccccc1` gave an inhibition of 14.1%.
Compound `CC(=O)CSc1nsc(SCC(C)=O)c1C#N` has an inhibition of -3.69%.
Work on `COC(=O)CSc1nsc(SCC(=O)OC)c1C#N` yielded an inhibition of -0.76%.
With `CCC(C)N(C(=O)COC(=O)c1nc2nc(C)cc(C)n2n1)C1CCS(=O)(=O)C1` (centres undefined) the inhibition was 5.26%.
For `CCCOc1ccc(CC2CCC(=O)NC2=O)cc1` (centres undefined), the inhibition was 5.69%.
In the case of `COc1ccc(CNS(=O)(=O)c2ccc3c(c2)NC(=O)C(C)S3)cc1` (centres undefined), the inhibition is reported as 6.65%.
`CCc1c(C)sc(NC(=S)N2CCN(S(C)(=O)=O)CC2)c1C(=O)OC` showed an inhibition of 0.54%.
With `CCc1c(C)sc(NC(=S)N2CC(C)OC(C)C2)c1C(=O)OC` (centres undefined) the inhibition was 3.86%.
For `CCN(CC(=O)NCc1ccc(Cl)cc1)C(=O)CN1C(=O)NC(C)(c2ccccc2)C1=O` (centres undefined), the inhibition was -3.75%.
Work on `CCOC(=O)C(C)NC(=O)c1cn(-c2ccc(OC)cc2)c(=O)c2ccccc12` (centres undefined) yielded an inhibition of 3.17%.
Compound `CCC(C)NC(=O)c1cn(-c2cccc(OC)c2)c(=O)c2ccccc12` (centres undefined) has an inhibition of 4.02%.
Compound `N#C/C(C(N)=O)=C1/SC=C(c2ccccc2)N1c1ccccc1` has an inhibition of -6.75%.
Compound `NS(=O)(=O)c1ccc(NC(=S)NC(=O)c2ccc(Br)o2)cc1` has an inhibition of -3.72%.
Work on `Cc1ccc(S(=O)(=O)NC(=O)Nc2ccc(C)cc2C)cc1` yielded an inhibition of -6.63%.
`Cn1c(=O)c2c(ncn2CC(=O)Nc2ccc(N3CCOCC3)cc2)n(C)c1=O` showed an inhibition of -5.62%.
`O=C(O)CN=CC1=C(O)CC(c2ccccc2)CC1=O` (centres undefined) showed an inhibition of 4.73%.
For `N/C(Cc1ccc(Cl)cc1)=N\OC(=O)c1ccc2ccccc2c1`, the inhibition was 0.18%.
`N/C(Cc1ccc([N+](=O)[O-])cc1)=N\OC(=O)c1ccc([N+](=O)[O-])cc1` showed an inhibition of 44.8%.
`CCCCn1c(N)c(N(CCOC)C(=O)c2cccc(S(=O)(=O)N3CCCCCC3)c2)c(=O)[nH]c1=O` showed an inhibition of -2.07%.
Compound `CC(=O)Oc1ccc(C#C/C=C2\c3ccccc3C(=O)N2c2ccccc2)cc1` has an inhibition of 22.6%.
Work on `CC(=O)Oc1cccc(N2C(=O)c3ccccc3C2=O)c1` yielded an inhibition of -13.4%.
`Cc1nc2c(cc1NC(=O)C(C)(C)C)nc(C)n2Cc1ccccc1` showed an inhibition of -8.25%.
With `O=c1cc(-c2ccccc2Cl)oc2cccc(O)c12` the inhibition was 1.24%.
Work on `Nc1ccc2oc(-c3ccccc3Cl)cc(=O)c2c1O` yielded an inhibition of -3.11%.
`COc1ccccc1N(CC(=O)NCCSC(C)(C)C)S(C)(=O)=O` showed an inhibition of 2.68%.
`COc1ccc2oc(C(=O)c3ccccc3)c(NC(=O)CN3CCN(C)CC3)c2c1` gave an inhibition of 15.4%.
For `CN1CCN(CC(=O)Nc2c(C(=O)c3ccccc3)oc3ccccc23)CC1`, the inhibition was 3.75%.
For `COC(C[C@@H]1O[C@H]1C(=O)COCc1ccccc1)OC`, the inhibition was -5.79%.
Work on `O=C(Cn1ccc([N+](=O)[O-])n1)NCc1cccnc1` yielded an inhibition of 4.03%.
`CCCCSC1(SCCCC)N=C(N)C2(C#N)C(c3ccccc3)NC(C)=CC12C#N` (centres undefined) showed an inhibition of -0.17%.
`CCCC(=O)Nc1ccccc1NC(=O)CCC` showed an inhibition of 0.31%.
Compound `CCC(=O)Nc1cccc2ccccc12` has an inhibition of -0.62%.
`COc1ccc(C(=O)N(c2ccc(OC)cc2)S(=O)(=O)c2cccs2)cc1` showed an inhibition of 4.22%.

Source: PubChem BioAssay AID449762 (Southern Research Specialized Biocontainment Screening …, 2010)
